In ChEMBL document CHEMBL3988442, “University of Dundee, Small-Polar-MMV Screening Library” (2021):
For some of these results: Results with a measured potency or affinity are listed apart.

Assays:
Set-up in all cases: scale not given: direction of the effect not stated beside the values
[1] = target: Protein translocase subunit SecA (Escherichia coli (strain K12)) (UniProt P10408); assay: Assay to Identify E. coli SecA ATPase Inhibitors; format: functional; settings: 30 µM
[2] = target: T1, Ubiquitin-activating enzyme e1, putative (Leishmania donovani (strain BPK282A1)) (UniProt E9BSI1); assay: Leishmania donovani Ubiquitin Activating Enzyme (LdE1); format: functional; settings: 30 µM
T1 sequence (whole entry): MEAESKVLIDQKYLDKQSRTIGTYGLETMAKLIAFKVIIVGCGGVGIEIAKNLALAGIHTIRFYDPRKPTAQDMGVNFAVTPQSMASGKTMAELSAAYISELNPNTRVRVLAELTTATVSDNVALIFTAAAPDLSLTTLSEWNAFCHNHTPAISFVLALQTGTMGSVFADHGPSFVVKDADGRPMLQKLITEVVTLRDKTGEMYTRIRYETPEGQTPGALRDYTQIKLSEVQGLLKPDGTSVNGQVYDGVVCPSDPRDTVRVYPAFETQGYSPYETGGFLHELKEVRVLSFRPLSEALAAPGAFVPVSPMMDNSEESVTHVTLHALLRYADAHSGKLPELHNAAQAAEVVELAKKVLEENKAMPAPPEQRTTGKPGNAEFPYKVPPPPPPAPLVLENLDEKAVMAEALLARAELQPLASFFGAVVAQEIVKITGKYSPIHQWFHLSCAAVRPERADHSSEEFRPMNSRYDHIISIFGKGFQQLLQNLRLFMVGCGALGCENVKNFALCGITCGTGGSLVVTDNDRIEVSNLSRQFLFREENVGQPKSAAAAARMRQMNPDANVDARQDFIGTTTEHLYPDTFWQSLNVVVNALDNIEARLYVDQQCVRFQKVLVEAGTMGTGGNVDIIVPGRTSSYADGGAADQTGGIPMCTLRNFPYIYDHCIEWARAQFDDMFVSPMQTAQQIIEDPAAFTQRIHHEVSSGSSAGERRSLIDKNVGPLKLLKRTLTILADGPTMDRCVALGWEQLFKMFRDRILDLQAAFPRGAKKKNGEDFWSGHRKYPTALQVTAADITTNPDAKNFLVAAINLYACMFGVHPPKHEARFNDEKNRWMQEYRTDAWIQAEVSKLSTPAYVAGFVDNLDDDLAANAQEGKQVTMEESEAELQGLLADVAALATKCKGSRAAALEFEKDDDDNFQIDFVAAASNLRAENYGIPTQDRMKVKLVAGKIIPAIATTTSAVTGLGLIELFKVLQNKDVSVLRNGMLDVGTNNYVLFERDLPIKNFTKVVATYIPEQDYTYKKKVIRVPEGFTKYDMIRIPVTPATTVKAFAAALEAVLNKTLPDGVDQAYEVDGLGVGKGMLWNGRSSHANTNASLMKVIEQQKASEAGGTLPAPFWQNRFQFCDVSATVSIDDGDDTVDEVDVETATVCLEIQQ

[3] = target: AMP-activated protein kinase, AMPK (Homo sapiens) (UniProt P54646+O43741+P54619+Q9UGJ0+Q9Y478+Q13131+Q9UGI9); assay: AMP-dependent Kinase enzyme assay. An in vitro enzyme assay that detects ADP turnover that is directly proportional to AMPK activity. This uses naive AMPK that is activated during the assay with MK-8722; format: functional; settings: 30 µM
[4] = target: Sialic acid-binding Ig-like lectin 9 (Homo sapiens) (UniProt Q9Y336); assay: Hs-Siglec9 ALPHAscreen SOP 20170721; settings: 10 µM
[5] = system: Trypanosoma cruzi; assay: Trypanosoma cruzi phosphomannomutase and mannose-1-phosphate guanylyltransferase assay; format: functional; settings: 10 µM
[6] = target: T2, Arginase-2, mitochondrial (Homo sapiens) (UniProt P78540); assay: in vitro enzyme assay to detect the production of urea directly proportional to the activity of Arginase II; format: functional; settings: 33.3 µM; also: in the data most compounds retested in dose-response had high values
T2 sequence (whole entry): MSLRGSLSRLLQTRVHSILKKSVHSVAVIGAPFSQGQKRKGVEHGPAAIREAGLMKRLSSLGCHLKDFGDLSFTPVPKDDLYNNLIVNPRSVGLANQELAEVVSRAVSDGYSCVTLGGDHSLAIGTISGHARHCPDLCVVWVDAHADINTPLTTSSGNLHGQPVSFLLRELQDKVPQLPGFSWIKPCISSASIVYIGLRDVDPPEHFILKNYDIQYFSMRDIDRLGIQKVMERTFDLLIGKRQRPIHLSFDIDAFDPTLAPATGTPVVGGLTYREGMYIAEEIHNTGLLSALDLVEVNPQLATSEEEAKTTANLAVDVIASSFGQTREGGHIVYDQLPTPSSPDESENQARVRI

[7] = target: T3, Proteasome subunit beta (Trypanosoma cruzi) (UniProt O96673); assay: Trypanosoma cruzi proteasome chymotrypsin-like activity (TcProtChymo) assay.; also: in the data most compounds retested in dose-response had high values; format: functional; settings: 9.37 µM
T3 sequence (whole entry): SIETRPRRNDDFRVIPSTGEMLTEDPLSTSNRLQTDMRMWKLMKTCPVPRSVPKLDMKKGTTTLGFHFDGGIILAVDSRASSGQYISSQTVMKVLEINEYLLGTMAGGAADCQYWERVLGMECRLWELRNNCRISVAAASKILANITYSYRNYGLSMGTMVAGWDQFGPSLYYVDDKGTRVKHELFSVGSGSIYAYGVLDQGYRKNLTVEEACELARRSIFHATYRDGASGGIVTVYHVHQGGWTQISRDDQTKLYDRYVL

[8] = organism: Homo sapiens; assay: To identify inhibition of the IFN signalling (Jak-Stat) pathway via expression of an eGFP reporter gene under the control of an IFN-stimulated response element (ISRE) containing MxA promoter.; format: functional; settings: 30 µM
[9] = target: T4, Tyrosyl-tRNA synthetase, putative (Trypanosoma cruzi (strain CL Brener)) (UniProt Q4DSP6); assay: Trypanosoma cruzi tyrosyl tRNA synthetase (TcYRS) _High Tyrosine SOP; format: functional; settings: 30 µM; also: in the data most compounds retested in dose-response had high values
T4 sequence (whole entry): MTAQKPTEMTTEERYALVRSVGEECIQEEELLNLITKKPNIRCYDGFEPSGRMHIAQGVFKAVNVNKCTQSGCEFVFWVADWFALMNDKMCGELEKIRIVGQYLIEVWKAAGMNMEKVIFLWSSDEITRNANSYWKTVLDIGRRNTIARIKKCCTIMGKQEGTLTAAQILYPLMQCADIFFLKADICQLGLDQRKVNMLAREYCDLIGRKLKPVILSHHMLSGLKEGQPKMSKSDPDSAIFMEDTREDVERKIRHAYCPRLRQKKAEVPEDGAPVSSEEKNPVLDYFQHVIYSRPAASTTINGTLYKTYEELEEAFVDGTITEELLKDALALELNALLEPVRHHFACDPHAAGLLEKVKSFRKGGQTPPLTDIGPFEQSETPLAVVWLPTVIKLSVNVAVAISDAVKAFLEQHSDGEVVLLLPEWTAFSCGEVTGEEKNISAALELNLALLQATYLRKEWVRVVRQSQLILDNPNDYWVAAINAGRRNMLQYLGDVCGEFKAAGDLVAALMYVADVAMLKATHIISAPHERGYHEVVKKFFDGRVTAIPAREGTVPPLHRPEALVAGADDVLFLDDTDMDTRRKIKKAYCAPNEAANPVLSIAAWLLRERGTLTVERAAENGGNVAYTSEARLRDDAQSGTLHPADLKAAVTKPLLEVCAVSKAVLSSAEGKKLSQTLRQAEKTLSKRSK

[10] = target: T4, Tyrosyl-tRNA synthetase, putative (Trypanosoma cruzi (strain CL Brener)); assay: Trypanosoma cruzi tyrosyl tRNA synthetase (TcYRS) SOP; format: functional; settings: 30 µM
[11] = target: Chromo domain-containing protein 1 (Saccharomyces cerevisiae (strain ATCC 204508 / S288c) (Baker's yeast)) (UniProt P32657); assay: ScCHD-1 Enzyme Inhibition Assay; format: functional; settings: 30 µM; also: in the data most compounds retested in dose-response had high values
Chain of Chromo domain-containing protein 1 (Saccharomyces cerevisiae (strain ATCC 204508 / S288c) (Baker's yeast)) (P32657 whole entry, the tested form may be a part): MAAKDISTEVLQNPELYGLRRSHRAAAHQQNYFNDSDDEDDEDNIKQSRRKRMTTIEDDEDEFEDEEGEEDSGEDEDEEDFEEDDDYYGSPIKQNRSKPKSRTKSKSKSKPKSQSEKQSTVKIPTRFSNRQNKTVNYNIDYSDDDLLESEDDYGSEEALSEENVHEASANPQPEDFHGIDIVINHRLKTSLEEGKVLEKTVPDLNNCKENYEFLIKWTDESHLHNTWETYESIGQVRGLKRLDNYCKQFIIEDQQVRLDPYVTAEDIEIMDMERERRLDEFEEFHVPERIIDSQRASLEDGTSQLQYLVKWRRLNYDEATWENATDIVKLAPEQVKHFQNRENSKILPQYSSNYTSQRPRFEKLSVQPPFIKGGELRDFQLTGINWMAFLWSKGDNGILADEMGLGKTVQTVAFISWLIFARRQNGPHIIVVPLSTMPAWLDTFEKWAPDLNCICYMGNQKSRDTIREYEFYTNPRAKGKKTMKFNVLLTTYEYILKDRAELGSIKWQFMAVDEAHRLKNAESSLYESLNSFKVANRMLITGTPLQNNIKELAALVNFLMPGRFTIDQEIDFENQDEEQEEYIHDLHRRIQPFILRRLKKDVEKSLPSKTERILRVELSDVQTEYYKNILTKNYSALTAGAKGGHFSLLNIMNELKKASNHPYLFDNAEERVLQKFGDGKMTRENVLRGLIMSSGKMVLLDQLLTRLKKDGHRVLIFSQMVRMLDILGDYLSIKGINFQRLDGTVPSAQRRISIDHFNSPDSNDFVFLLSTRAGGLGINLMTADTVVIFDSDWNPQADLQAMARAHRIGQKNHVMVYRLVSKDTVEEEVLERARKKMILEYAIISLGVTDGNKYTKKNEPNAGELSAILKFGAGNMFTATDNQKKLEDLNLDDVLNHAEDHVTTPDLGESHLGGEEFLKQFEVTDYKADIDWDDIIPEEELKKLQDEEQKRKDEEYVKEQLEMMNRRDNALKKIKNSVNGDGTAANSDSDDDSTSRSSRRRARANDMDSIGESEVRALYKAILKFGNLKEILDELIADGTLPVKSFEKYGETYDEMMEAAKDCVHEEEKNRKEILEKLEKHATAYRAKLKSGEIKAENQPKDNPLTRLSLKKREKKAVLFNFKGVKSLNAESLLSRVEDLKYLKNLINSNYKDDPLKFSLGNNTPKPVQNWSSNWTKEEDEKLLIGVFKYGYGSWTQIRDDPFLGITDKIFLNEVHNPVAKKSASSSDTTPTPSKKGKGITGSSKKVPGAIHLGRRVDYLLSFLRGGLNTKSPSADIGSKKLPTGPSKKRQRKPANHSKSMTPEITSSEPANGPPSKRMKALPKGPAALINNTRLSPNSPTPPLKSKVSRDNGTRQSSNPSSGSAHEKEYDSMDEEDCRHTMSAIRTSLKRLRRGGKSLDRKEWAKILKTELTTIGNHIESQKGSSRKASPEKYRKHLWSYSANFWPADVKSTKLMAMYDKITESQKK

Chain of Sialic acid-binding Ig-like lectin 9 (Homo sapiens) (Q9Y336 whole entry): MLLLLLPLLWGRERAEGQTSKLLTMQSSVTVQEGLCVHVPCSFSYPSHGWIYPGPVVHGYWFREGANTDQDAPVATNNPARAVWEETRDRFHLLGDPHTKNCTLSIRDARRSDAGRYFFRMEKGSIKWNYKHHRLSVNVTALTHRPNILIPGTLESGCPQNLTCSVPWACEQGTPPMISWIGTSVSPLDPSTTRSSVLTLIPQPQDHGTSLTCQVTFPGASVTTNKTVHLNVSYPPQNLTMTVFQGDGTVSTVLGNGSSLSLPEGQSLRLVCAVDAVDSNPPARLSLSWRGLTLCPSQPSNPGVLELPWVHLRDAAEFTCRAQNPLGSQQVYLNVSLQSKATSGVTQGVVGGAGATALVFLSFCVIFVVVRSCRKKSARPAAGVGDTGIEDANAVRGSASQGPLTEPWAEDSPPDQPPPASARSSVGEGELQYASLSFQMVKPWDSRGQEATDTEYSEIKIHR
Chain of Protein translocase subunit SecA (Escherichia coli (strain K12)) (P10408 whole entry): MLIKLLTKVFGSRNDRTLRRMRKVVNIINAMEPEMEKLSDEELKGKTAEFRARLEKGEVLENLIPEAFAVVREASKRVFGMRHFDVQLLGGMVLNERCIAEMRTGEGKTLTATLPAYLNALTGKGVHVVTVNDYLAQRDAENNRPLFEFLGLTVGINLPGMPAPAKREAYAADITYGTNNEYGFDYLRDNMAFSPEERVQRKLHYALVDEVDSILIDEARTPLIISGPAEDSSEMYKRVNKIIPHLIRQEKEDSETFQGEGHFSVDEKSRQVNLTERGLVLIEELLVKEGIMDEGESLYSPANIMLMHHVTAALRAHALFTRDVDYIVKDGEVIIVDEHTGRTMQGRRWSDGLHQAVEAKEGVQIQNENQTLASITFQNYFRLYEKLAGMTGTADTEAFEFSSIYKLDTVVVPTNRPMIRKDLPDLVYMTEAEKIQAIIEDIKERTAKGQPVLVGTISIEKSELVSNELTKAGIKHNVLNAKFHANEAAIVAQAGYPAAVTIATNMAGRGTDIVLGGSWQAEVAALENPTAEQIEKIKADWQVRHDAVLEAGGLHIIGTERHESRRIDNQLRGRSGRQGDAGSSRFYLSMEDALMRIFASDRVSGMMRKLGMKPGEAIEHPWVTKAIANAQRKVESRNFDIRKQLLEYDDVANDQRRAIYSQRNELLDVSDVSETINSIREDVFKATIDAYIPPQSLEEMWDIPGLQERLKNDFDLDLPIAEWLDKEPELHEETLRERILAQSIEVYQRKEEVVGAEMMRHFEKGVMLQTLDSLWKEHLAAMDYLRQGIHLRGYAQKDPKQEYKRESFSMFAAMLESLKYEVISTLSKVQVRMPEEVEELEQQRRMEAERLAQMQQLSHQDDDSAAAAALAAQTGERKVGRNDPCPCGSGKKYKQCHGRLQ

| SMILES | Percent Effect [1] [%] | Percent Effect [2] [%] | Percent Effect [3] [%] | Percent Effect [4] [%] | Percent Effect [5] [%] | Percent Effect [6] [%] | Percent Effect [7] [%] | Percent Effect [8] [%] | Percent Effect [9] [%] | Percent Effect [10] [%] | Percent Effect [11] [%] |
| --- | --- | --- | --- | --- | --- | --- | --- | --- | --- | --- | --- |
| Cc1cccc(NS(=O)(=O)c2cc(C(=O)O)oc2C)c1Cl | -6.42 | 0 | 0.702 | 9.91 | 6.18 | -4.27 | 0.338 | 3.85 | 1.94 | 9.76 | -7.97 |
| CS(=O)(=O)N1CC[C@H]2[C@H](C[C@@H](Cn3cncn3)N2CC2CC2)C1 | -6.68 | 10.4 | 9.89 | 7.05 | -1.87 | -4.14 | 7.16 | -4 | 3.23 | 6.17 | -0.097 |
| CN1CC(=O)N(c2cccc(F)c2)CC12CCN(S(C)(=O)=O)C2 (stereo unspecified) | -4.45 | 10.8 | 2.57 | 0.944 | -1.07 | 3.5 | 18.8 | -6.25 | 4.32 | 10.3 | -1.22 |
| COCCN1CCC(N(Cc2noc(C3CC3)n2)C(C)=O)C1 (stereo unspecified) | -2.54 | 13.5 | -5 | -6.65 | -5.11 | -0.924 | 18.3 | 20.9 | 0.99 | 11 | -8.27 |
| Cn1cccc1C(=O)N1CCC2(CC1)CN(c1ccccn1)CCO2 | -5.31 | 5.2 | -0.668 | 10.6 | 9.54 | -55.2 | 5.49 | 6.16 | -2.15 | -1.24 | -2.89 |
| O=C(CCc1nccs1)N1CCN(c2ncccn2)CC1 | -10.4 | -7.79 | -1.74 | -4.24 | 7.93 | -0.632 | 9.3 | 1.03 | 5.71 | 18.8 | -11 |
| COc1cccc(CN2C[C@@H]3COC[C@]3(COCc3ccncc3)C2)c1 | -5.26 | 8.11 | 5.1 | -1.02 | 6.94 | -4.14 | 14.6 | 5.58 | 2.16 | 10.3 | -0.65 |
| Cc1ncc2c(n1)CCCC2NC(=O)c1ccncc1 (stereo unspecified) | -8.52 | 2.6 | -3.85 | 1.2 | -1.87 | -1.38 | 3.16 | 0.503 | 1.07 | -3.7 | -0.226 |
| Cc1ccc(NC(=O)c2n[nH]c(-n3cnnc3)n2)cc1C | -5.16 | 9.33 | -5.75 | -2.63 | 4.32 | 21.6 | -10.7 | -2.17 | 8.47 | 10.3 | -18.6 |
| Cc1nc(C2CCCN(C(=O)c3scnc3C)C2)no1 (stereo unspecified) | -3.05 | 6.94 | -13.5 | 8.6 | 4.76 | 1.77 | 14.2 | -0.897 | -1.05 | 2.56 | -2.17 |
| Cc1nn(C)c(C)c1-c1cncc(C2CCN(S(C)(=O)=O)CC2)n1 | 0.332 | -2.67 | 22.7 | 4.44 | -1.77 | 2.1 | -3.96 | 25.6 | 3.19 | 3.85 | 0.849 |
